# In PubChem BioAssay (Tox21):
# Values without a mark were called inactive. Inconclusive results are not listed. Calls of active or inactive are those of the source. Calls come from the whole dose curve.
# Molecular target: Acetylcholinesterase (Homo sapiens) (UniProt P22303)
# Assay: Acetylcholinesterase (AChE) small molecule antagonists: enzyme-based qHTS assay (AID 1347397); note: nearly all actives have a fitted effect of over 55% in size
# Settings: Potency: AChE enzyme activity inhibition; outcome: AChE enzyme activity inhibition; series mostly up to 115 µM; activity change, negative = inhibition: at the top concentration
# Outline: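 Compound or DMSO vehicle was pin-transferred onto recombinant human AChE (50 mU/mL as dispensed) and left 30 min at room temperature. Acetylthiocholine with DTNB then started the reaction, read colorimetrically 10 min later.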
# % is set by controls: 0 for no effect and ±100 for the full control effect; potency is the fitted concentration of half-maximal effect.
# Chain of Acetylcholinesterase (Homo sapiens) (P22303 whole entry, looked up): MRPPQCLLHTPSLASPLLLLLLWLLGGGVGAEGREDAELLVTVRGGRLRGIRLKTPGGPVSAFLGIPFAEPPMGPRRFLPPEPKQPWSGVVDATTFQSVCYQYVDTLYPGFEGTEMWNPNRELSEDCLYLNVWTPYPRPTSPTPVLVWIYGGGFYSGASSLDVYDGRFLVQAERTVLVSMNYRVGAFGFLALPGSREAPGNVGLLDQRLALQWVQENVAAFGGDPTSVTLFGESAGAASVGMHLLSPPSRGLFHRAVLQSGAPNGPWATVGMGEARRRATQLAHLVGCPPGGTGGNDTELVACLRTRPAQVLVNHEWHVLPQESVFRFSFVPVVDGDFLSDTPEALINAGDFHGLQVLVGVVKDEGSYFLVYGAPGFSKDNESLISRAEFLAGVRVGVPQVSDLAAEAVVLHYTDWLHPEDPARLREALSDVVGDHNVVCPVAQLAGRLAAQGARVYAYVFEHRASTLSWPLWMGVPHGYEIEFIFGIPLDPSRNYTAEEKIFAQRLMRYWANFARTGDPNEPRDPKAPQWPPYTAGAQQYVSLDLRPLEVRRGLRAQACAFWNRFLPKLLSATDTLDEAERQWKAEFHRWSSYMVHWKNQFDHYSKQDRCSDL
Compound,"activity change, negative = inhibition",Potency
C[C@@H]1C[C@H]2[C@@H]3CCC4=CC(=O)C=C[C@]4(C)[C@@]3(F)[C@@H](O)C[C@]2(C)[C@H]1C(=O)CO,-0.344% [at 53 µM],
CC(C)COC(=O)c1ccccc1O,-0.549%,
Oc1ccc2c(c1)OCO2,0%,
CO/N=C(/C(=O)N[C@@H]1C(=O)N2C(C(=O)[O-])=C(C[n+]3ccn4ncccc43)CS[C@H]12)c1nsc(N)n1,1.48% [at 53 µM],
CCc1ccc(Br)cc1,1.91%,
CCc1cccc(O)c1,,inactive
OC1CCCCCCCCCCC1,,inactive
CC(C)=CCOC(=O)c1ccccc1,1.17%,
CC(C)Nc1ccccc1,0.546%,
CC(=O)c1ccc(O)cc1,,inactive
Cn1sccc1=O,2.14%,
CC(C)(C)NC[C@H](O)COc1cccc2c1CCCC2=O,0.161% [at 53 µM],
CC(O)CO (stereo not given),,inactive
CC(C(=O)O)c1ccc(-c2ccccc2)c(F)c1 (stereo not given),1.03%,
NC(=O)N1C(=O)C(C(=O)c2cc(Cl)cs2)c2cc(F)c(Cl)cc21 (stereo not given),-4.43%,
CC(C)c1nc(CN(C)C(=O)N[C@H](C(=O)N[C@@H](Cc2ccccc2)C[C@H](O)[C@H](Cc2ccccc2)NC(=O)OCc2cncs2)C(C)C)cs1,-0.405% [at 53 µM],
COc1ccc(/C=N/NC(=O)c2ccncc2)cc1OC,0.841% [at 53 µM],
c1ccc2[nH]ccc2c1,,inactive
CCN(Cc1c(F)cccc1Cl)c1c([N+](=O)[O-])cc(C(F)(F)F)cc1[N+](=O)[O-],1.45%,
O=c1[nH]c(=O)c2[nH]c(=O)[nH]c2[nH]1,2.79% [at 10.5 µM],

Compound,"activity change, negative = inhibition",Potency
CN1CCN(C2Cc3ccccc3Sc3ccc(Cl)cc32)CC1 (stereo not given),-8.76% [at 53 µM],
CCN(CC)CC(=O)Oc1ccc(NC(C)=O)cc1,-0.945% [at 53 µM],
Cn1c(=O)c2[nH]c(Br)nc2n(C)c1=O,-0.693% [at 53 µM],
O=S(=O)(O)C(F)(F)F,0.0645%,
CC(C)(CO)[N+](=O)[O-],-0.213%,
C=CCOC(=O)/C=C\C(=O)OCC=C,-0.856%,
C=C1C(CCl)(CCl)C2(Cl)C(Cl)C(Cl)C1(Cl)C2(Cl)Cl (stereo not given),-13.1%,
CC1(C)CC(O)CC(C)(C)N1,0.403%,
CCc1ccc(CCOc2ccc(CC3SC(=O)NC3=O)cc2)nc1 (stereo not given),,inactive
CC[C@H](NC(C)C)[C@H](O)c1ccc(O)c2[nH]c(=O)ccc12,-0.27% [at 53 µM],
CCCCCCOC(=O)c1ccc(O)cc1,,inactive
CCCCCCCCCCCCCC[n+]1ccccc1,,56.4 µM (active)
CCCCCCCCCCCSCC(=O)O,1.92%,
CCCCCCCCC(=O)O,,inactive
CC(N)=O,1.11% [at 300 µM],
CCOC(=O)OCC,-0.136%,
COc1nc(C)nc(N)n1,0.691%,
C=Cc1cccc(C)c1,,inactive
CCCCCCCCCCCCS,,inactive
CCN(CC)CCNC(=O)c1cc(S(C)(=O)=O)ccc1OC,-2.91% [at 53 µM],

# Molecular target: Acetylcholinesterase (Homo sapiens) (UniProt P22303)
# Assay: Acetylcholinesterase (AChE) small molecule antagonists: fluorescence cell-based qHTS assay (AID 1347398); note: nearly all actives have a fitted effect of over 50% in size
# Settings: SH-SY5Y cells; Potency: AChE activity; outcome: AChE activity; series mostly up to 115 µM; activity change, negative = inhibition: at the top concentration
# Outline: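 Using neuroblastoma SH-SY5Y cells as the enzyme source, test chemicals are preincubated 30 min at 37 C; AChE-driven acetylthiocholine cleavage is then quantified by thiocholine-dependent Thiolite Green fluorescence after 40 min at room temperature.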
Compound,"activity change, negative = inhibition",Potency
C[C@@H]1C[C@H]2[C@@H]3CCC4=CC(=O)C=C[C@]4(C)[C@@]3(F)[C@@H](O)C[C@]2(C)[C@H]1C(=O)CO,2.8% [at 53.7 µM],
CC(C)COC(=O)c1ccccc1O,3.03%,
Oc1ccc2c(c1)OCO2,7.68%,
CO/N=C(/C(=O)N[C@@H]1C(=O)N2C(C(=O)[O-])=C(C[n+]3ccn4ncccc43)CS[C@H]12)c1nsc(N)n1,2.12% [at 53.7 µM],
CCc1ccc(Br)cc1,5.39%,
CCc1cccc(O)c1,,inactive
OC1CCCCCCCCCCC1,,inactive
CC(C)=CCOC(=O)c1ccccc1,-0.15%,
CC(C)Nc1ccccc1,2.91%,
CC(=O)c1ccc(O)cc1,,inactive
Cn1sccc1=O,,inactive
CC(C)(C)NC[C@H](O)COc1cccc2c1CCCC2=O,-2.27% [at 53.7 µM],
CC(O)CO (stereo not given),,inactive
CC(C(=O)O)c1ccc(-c2ccccc2)c(F)c1 (stereo not given),4.83%,
NC(=O)N1C(=O)C(C(=O)c2cc(Cl)cs2)c2cc(F)c(Cl)cc21 (stereo not given),-1.26%,
CC(C)c1nc(CN(C)C(=O)N[C@H](C(=O)N[C@@H](Cc2ccccc2)C[C@H](O)[C@H](Cc2ccccc2)NC(=O)OCc2cncs2)C(C)C)cs1,12% [at 53.7 µM],
COc1ccc(/C=N/NC(=O)c2ccncc2)cc1OC,6.85% [at 53.7 µM],
c1ccc2[nH]ccc2c1,,inactive
CCN(Cc1c(F)cccc1Cl)c1c([N+](=O)[O-])cc(C(F)(F)F)cc1[N+](=O)[O-],-0.832%,
O=c1[nH]c(=O)c2[nH]c(=O)[nH]c2[nH]1,6.44% [at 10.5 µM],

Compound,"activity change, negative = inhibition",Potency
CN1CCN(C2Cc3ccccc3Sc3ccc(Cl)cc32)CC1 (stereo not given),-21.1% [at 53.7 µM],
CCN(CC)CC(=O)Oc1ccc(NC(C)=O)cc1,10.8% [at 53.7 µM],
Cn1c(=O)c2[nH]c(Br)nc2n(C)c1=O,5.36% [at 53.7 µM],
O=S(=O)(O)C(F)(F)F,0.252%,
CC(C)(CO)[N+](=O)[O-],-0.0877%,
C=CCOC(=O)/C=C\C(=O)OCC=C,0.505%,
C=C1C(CCl)(CCl)C2(Cl)C(Cl)C(Cl)C1(Cl)C2(Cl)Cl (stereo not given),-6.12%,
CC1(C)CC(O)CC(C)(C)N1,-23.3%,
CCc1ccc(CCOc2ccc(CC3SC(=O)NC3=O)cc2)nc1 (stereo not given),,inactive
CC[C@H](NC(C)C)[C@H](O)c1ccc(O)c2[nH]c(=O)ccc12,5.86% [at 53.7 µM],
CCCCCCOC(=O)c1ccc(O)cc1,,inactive
CCCCCCCCCCCCCC[n+]1ccccc1,,20 µM (active)
CCCCCCCCCCCSCC(=O)O,-16.5%,
CCCCCCCCC(=O)O,,inactive
CC(N)=O,-0.192% [at 293 µM],
CCOC(=O)OCC,1.14%,
COc1nc(C)nc(N)n1,-1.37%,
C=Cc1cccc(C)c1,,inactive
CCCCCCCCCCCCS,,inactive
CCN(CC)CCNC(=O)c1cc(S(C)(=O)=O)ccc1OC,-11.7% [at 53.7 µM],
